# Results as given in PubChem BioAssay.
# Activity calls are given as the source filed them.
# Legend:
# [1] = binders of probe aFSTL3 on microarray, primary screen, stem cell growth factor project, biochemical, small-molecule microarray, fluorescence 635/667 (AID 1064); details: higher = more signal;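 also: measures binding of the biotinylated anti-FSTL3 antibody to printed compounds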
# [2] = binders from COS7 lysate, DM2A8 probe, primary screen, torsin A project, cell lysate, small-molecule microarray, fluorescence 635/667 (AID 1065); details: higher = more signal, COS7 lysate expressing mutant human TOR1A
# [3] = binders of probe aFGF2 on microarray, primary screen, stem cell growth factor project, biochemical, small-molecule microarray, fluorescence 635/667 (AID 1067); details: higher = more signal;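 also: measures binding of biotinylated aFGF2 protein to printed compounds on slides; z-score merges feature fluorescence and signal-to-noise across triplicate slides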
# [4] = binders of probe aFGF10 on microarray, primary screen, stem cell growth factor project, biochemical, small-molecule microarray, fluorescence 635/667 (AID 1071); details: higher = more signal;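 also: score merges 667 nm spot intensity and signal to noise from triplicate slides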
# [5] = target: Neurogenic locus notch homolog protein 2 (Homo sapiens) (UniProt Q04721); test: Notch2 binders on small-molecule microarrays, primary screen, biochemical, small-molecule microarray, 635 nm fluorescence, stem cell growth factors (AID 1073); details: Notch2 binding, higher = more signal
# [6] = target: Pro-neuregulin-1, membrane-bound isoform (Homo sapiens) (UniProt Q02297); test: NRG1 binders on small-molecule microarrays, primary screen, psychiatric disease protein project, biochemical, small-molecule microarray, fluorescence 635/667 (AID 1075); details: NRG1 binding, 635 nm fluorescence, higher = more signal;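 also: score combines 667 nm spot fluorescence with signal to noise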
# [7] = test system: Neuregulin-1 EGF-like domain; test: binders of neuregulin-1 EGF-like domain, primary screen, biochemical, small-molecule microarray, 635 nm fluorescence (AID 1081); details: small-molecule microarray binding, higher = more signal;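 also: binding of the protein to compounds printed on small-molecule microarray slides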
# [8] = FRG1 promoter luciferase signal modulators, primary screen, FRG1 inhibition for FSHD, cell-based, C2C12 myotubes, firefly/Renilla luciferase, luminescence (AID 1084); details: higher = more signal, called active from +8 up or from −8 down
# [9] = binders of probe aFST on microarray, primary screen, stem cell growth factor project, biochemical, small-molecule microarray, fluorescence 635/667 (AID 1086); details: higher = more signal;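 also: score merges 667 nm fluorescence with signal-to-noise of each printed compound spot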
# [10] = binders of probe aHhip on microarray, primary screen, stem cell growth factor project, biochemical, small-molecule microarray, fluorescence 635/667 (AID 1087); details: higher = more signal;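 also: score merges spot fluorescence at 667nm with spot signal to noise ratio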
# Neurogenic locus notch homolog protein 2 (Homo sapiens), sequence (Q04721 whole entry, looked up, canonical isoform): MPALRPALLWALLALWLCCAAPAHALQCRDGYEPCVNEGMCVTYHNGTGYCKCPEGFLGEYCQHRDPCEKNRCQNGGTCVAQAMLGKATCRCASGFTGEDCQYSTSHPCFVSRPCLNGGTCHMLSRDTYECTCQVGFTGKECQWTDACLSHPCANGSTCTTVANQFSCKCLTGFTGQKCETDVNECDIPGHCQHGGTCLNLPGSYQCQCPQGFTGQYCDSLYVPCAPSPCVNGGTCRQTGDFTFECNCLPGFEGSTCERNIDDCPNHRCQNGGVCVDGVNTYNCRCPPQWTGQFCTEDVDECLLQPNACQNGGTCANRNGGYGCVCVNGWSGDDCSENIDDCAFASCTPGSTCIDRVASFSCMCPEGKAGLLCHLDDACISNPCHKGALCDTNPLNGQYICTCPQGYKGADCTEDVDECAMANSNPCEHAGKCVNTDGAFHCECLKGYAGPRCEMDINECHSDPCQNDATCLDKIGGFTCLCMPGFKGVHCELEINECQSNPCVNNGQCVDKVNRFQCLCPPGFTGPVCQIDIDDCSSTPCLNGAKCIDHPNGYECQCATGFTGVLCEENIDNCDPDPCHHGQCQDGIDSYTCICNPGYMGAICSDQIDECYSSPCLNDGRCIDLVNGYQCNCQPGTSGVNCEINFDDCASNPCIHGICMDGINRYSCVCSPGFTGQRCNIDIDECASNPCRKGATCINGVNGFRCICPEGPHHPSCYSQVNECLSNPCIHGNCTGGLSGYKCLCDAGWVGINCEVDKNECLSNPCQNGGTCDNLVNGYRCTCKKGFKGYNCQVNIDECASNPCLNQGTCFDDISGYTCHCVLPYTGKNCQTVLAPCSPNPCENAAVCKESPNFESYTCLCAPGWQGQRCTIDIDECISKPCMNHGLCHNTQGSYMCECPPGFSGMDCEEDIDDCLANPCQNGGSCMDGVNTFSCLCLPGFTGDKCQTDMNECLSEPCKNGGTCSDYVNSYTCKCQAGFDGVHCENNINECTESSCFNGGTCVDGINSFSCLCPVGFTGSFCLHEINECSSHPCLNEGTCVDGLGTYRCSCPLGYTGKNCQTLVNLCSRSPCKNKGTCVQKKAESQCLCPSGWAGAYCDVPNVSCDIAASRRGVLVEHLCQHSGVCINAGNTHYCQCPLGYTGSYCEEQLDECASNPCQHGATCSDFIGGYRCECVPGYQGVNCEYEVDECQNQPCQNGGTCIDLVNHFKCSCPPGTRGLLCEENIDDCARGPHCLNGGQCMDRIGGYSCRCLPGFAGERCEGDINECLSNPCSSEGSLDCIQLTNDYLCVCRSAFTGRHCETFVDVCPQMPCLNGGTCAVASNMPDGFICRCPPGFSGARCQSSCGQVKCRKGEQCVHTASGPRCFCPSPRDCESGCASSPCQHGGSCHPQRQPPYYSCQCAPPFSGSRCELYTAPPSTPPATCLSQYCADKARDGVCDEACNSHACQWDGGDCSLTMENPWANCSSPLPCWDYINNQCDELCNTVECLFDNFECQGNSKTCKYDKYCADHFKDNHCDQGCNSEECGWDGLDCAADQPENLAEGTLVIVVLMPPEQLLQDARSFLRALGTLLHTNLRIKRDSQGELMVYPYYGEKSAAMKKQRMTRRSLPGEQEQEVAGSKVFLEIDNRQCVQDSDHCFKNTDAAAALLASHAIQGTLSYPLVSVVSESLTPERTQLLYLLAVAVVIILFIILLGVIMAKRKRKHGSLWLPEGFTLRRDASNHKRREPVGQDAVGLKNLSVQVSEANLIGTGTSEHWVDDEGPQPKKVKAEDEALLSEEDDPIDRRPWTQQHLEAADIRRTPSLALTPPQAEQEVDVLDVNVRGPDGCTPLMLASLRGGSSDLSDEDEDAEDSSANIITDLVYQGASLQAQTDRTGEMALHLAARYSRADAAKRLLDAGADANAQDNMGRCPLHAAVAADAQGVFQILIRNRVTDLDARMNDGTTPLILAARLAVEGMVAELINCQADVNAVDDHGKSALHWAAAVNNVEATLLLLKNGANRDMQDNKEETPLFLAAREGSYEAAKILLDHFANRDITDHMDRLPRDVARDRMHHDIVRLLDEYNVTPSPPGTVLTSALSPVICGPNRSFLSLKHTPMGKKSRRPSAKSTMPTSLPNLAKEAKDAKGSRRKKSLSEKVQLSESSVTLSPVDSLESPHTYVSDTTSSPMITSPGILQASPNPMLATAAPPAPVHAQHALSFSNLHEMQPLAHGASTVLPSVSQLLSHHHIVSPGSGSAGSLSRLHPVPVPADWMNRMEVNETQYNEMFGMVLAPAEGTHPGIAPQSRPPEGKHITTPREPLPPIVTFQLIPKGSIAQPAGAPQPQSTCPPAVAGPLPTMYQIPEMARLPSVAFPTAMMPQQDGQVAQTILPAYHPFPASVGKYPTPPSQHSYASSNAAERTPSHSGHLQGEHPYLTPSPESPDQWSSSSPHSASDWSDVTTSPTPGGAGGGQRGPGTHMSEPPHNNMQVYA
# Pro-neuregulin-1, membrane-bound isoform (Homo sapiens), sequence (Q02297 whole entry, looked up, the tested form may be a part, canonical isoform): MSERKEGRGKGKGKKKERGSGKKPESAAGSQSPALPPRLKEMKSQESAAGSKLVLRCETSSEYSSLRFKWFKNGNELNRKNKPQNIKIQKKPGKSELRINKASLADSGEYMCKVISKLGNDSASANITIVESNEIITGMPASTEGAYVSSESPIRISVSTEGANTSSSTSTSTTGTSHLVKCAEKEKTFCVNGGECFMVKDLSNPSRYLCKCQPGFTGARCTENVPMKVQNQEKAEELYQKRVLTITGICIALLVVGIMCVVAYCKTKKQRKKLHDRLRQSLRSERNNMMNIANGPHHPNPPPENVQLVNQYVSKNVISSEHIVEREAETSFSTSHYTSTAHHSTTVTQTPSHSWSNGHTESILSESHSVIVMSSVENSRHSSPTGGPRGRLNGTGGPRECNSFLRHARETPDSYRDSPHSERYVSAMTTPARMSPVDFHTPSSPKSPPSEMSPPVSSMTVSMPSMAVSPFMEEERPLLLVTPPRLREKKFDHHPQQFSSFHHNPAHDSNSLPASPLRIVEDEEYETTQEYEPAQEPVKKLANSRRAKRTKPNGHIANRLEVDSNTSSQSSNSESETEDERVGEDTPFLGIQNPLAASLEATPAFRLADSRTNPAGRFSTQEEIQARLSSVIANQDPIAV
Structure (SMILES),composite z-score [1],composite z-score [2],composite z-score [3],composite z-score [4],composite z-score [5],composite z-score [6],composite z-score [7],z-score [8],composite z-score [9],composite z-score [10]
COc1ccc([Si](C)(C)[C@@H]2[C@@H](CC(=O)N(CCO)Cc3ccccc3)O[C@]3(C(=O)N(c4ccccc4)c4ccccc43)[C@H]2C)cc1,-0.337,0.326,-0.0455,0.276,0.212,0.954,1,-2.62 (inactive),0.593,-0.0994
COc1ccc(-c2nc(-c3ccccc3)c3c(c2C)CO[Si]3(C(C)C)C(C)C)cn1,-0.367,0.0662,-0.087,0.296,0.296,-0.199,-0.196,0.702 (inactive),-0.0377,0.176
N#Cc1ccc(NN2C(C(O)c3ccc(F)cc3)C=CC3C(=O)N(c4ccccc4)C(=O)C32)cc1 (stereo not given),-0.28,-0.17,0.183,-0.0175,0.47,1.4,1.07,0.0158 (inactive),0.87,-0.353
C=CCC(OC(C)=O)[C@@H]1[C@@H](N(Cc2cccc3ccccc23)C(=O)c2cccc3ccccc23)c2cc(OCCCO)ccc2N1C(=O)c1ccc(-c2ccccc2)cc1 (stereo not given in full),-0.0699,0.103,-0.105,0.0552,-0.603,0.523,-0.825,-1.66 (inactive),0.234,0.607
COCCOC(=O)N1C(=O)[C@@]2(c3cc(C#CC4=CCCCC4)ccc31)[C@H](C(N)=O)[C@H]1C(=O)O[C@H](c3ccccc3)[C@H](c3ccccc3)N1[C@@H]2c1ccccc1OCCO,0.193,0.33,-0.0105,0.999,1.07,1.47,1.34,-0.343 (inactive),0.306,0.388
CC(=O)NCCCC[C@@H]1NC(=O)[C@@H]2C[C@H](C(=O)NCCCC[N+](C)(C)C)[C@H](c3ccc(O)cc3)N2C1=O,-0.235,1.74,0.0056,0.88,-0.188,1.21,1.19,1.32 (inactive),0.177,0.224
NC(N)=NCCCn1cc(CNC(=O)[C@@H](N)Cc2ccccc2)nn1,0.236,0.236,0.0263,-0.0436,-0.0857,1.28,1.49,1.28 (inactive),0.044,0.0053
CCCC[C@@H]1C[C@H]1[C@@H](NC(=O)c1cccs1)c1ccc(C(F)(F)F)cc1,0.211,-0.0988,-0.0783,-0.618,-0.845,-0.265,-0.743,-0.878 (inactive),0.0353,0.948
COC(=O)[C@@]1(Cc2ccc(OC)cc2)[C@H]2c3cc(C(=O)N(C)C)n(C[C@H](O)CO)c3C[C@H]2CN1C(=O)c1ccccc1,1.37,1.31,0.263,0.504,1.76,1.25,1.2,1.55 (inactive),1.73,0.284
CC(C)N1C(=O)C[C@@](C(=O)NCCCN(C)C)(c2ccc([N+](=O)[O-])cc2)[C@H]1c1ccc(CO)cc1,-0.153,-0.351,-0.0328,0.589,-0.072,0.454,-0.412,-0.0382 (inactive),0.27,-0.409
CN(C)C(=O)[C@@]1(Cc2ccccc2CN=[N+]=[N-])N=C(c2ccc(OCCCO)cc2)O[C@H]1c1ccccc1CN=[N+]=[N-],0.262,-0.159,0.222,0.776,1.52,1.64,1.29,-4.01 (inactive),0.457,-0.388
COCCOC(=O)N1C(=O)[C@@]2(c3cc(C#CC4=CCCCC4)ccc31)[C@H](c1ccc(O)cc1)N1[C@H](c3ccccc3)[C@H](c3ccccc3)OC(=O)[C@H]1[C@@H]2C(=O)N1CCN(c2ncccn2)CC1,0.875,-0.0653,-0.141,-0.164,-1.58,0.576,-0.0176,0.214 (inactive),-0.841,-0.277
CC=CC(O)C1C=CC2C(=O)N(c3ccccc3)C(=O)C2N1Nc1ccccc1F (stereo not given),0.968,0.0233,0.384,0.547,0.264,0.82,1.36,0.584 (inactive),1.07,0.0001
CC1CC/C=C\[C@H]2OC34C=CCN(c5ccc(Cl)cc5)C(=O)[C@H]3N(CCCCCO)C(=O)[C@]4(C)C2C(=O)O1 (stereo not given in full),0.124,-0.673,-0.16,-1.26,-1.01,0.332,0.429,0.581 (inactive),-0.999,-0.0994
CCCCC(=C=CC[C@@H](O)c1ccccc1OCCO)C[C@@H](O)COCc1ccccc1,-0.0745,0.0282,-0.101,-0.333,-0.768,0.852,0.115,-2.9 (inactive),-0.462,-0.201
COC(=O)[C@@]1(Cc2ccc(F)cc2)[C@H]2c3cc(C(=O)N(C)C)n(Cc4cc(F)cc5c4OCOC5)c3C[C@H]2CN1C(=O)c1ccccc1,0.149,0.199,-0.0002,0.964,1.56,1.81,1.27,-1.82 (inactive),1.03,-0.319
C=C[C@@H](COC(C)=O)N(C(=O)OC(C)(C)C)S(=O)(=O)c1ccc(Br)cc1,0.0095,1.66,-0.0005,0.358,0.401,0.33,1.01,-3.97 (inactive),0.157,0.157
COCCOC(=O)N1C(=O)[C@@]2(c3cc(C#CC4=CCCCC4)ccc31)[C@H](c1ccc(OCCO)cc1)N1[C@H](c3ccccc3)[C@H](c3ccccc3)OC(=O)[C@H]1[C@@H]2C(=O)NC[C@H](O)c1ccccc1,0.82,0.366,-0.0032,0.246,1.24,-0.118,1.15,0.745 (inactive),1.44,0.187
C#CCN([C@@H](Cc1ccc(O)cc1)C(=O)OC)[C@@H](/C=C/C1CC1)[C@H](O)Cc1ccccc1,0.164,-0.112,-0.0732,-0.37,-0.791,-0.737,0.356,-3.55 (inactive),-0.09,-0.337
CC(C)(C)N1CC=CC23O[C@@H]4C=CCOC(=O)[C@@H]4[C@H]2C(=O)N(CCCCCCO)[C@@H]3C1=O (stereo not given in full),0.0157,-0.511,-0.178,-0.447,-0.947,-0.574,1.36,0.212 (inactive),-0.867,-0.284
CC1=C([C@H](O)CCc2ccccc2)[C@H](CO)[C@@H]2C(=O)N(C)C(=O)[C@@H]2C1,-0.0659,0.388,0.411,0.0805,0.451,0.174,0.493,-0.445 (inactive),0.0014,-0.137
COC(=O)[C@@]1(Cc2ccccc2)[C@H]2c3cc(C(=O)N(C)C)n(CCN4CNCC4=O)c3C[C@H]2CN1C(=O)c1ccccc1,1.13,1.89,0.539,0.307,-0.0763,1.71,1.22,0.37 (inactive),2,0.478
C=CCOC(=O)[C@H]1[C@@H]2C(=O)O[C@@H](c3ccccc3)[C@@H](c3ccccc3)N2[C@@H](c2ccc(OCCOC(=O)[C@H]3C[C@H]4C(=O)N[C@@H](CC(C)C)C(=O)N4[C@H]3c3cccc(OCCO)c3)cc2)[C@]12C(=O)Nc1ccc(I)cc12,-0.475,0.178,-0.0442,0.823,0.919,-0.403,1.17,0.842 (inactive),0.157,0.0373
COCCCNC(=O)[C@@]1(Cc2ccccc2CN=[N+]=[N-])N=C(c2ccc(OCCCO)cc2)O[C@H]1c1ccccc1,-0.102,2.1,0.0693,0.891,0.932,1.72,1.2,-2.01 (inactive),1.82,0.28
COC(=O)c1cn(C[C@@H](Cc2ccccc2)NC(=O)N[C@H](CO)CCc2oc(C(C)=O)c(C(=O)OC)c2C(=O)OC)nn1,-0.695,0.603,-0.0602,0.757,0.5,0.165,1.21,-0.776 (inactive),0.232,0.0274
C=C(C(=O)CC[C@@H](OC(C)=O)c1ccc(CO)o1)C(C)C,-0.0468,-0.0472,-0.08,0.114,0.17,-0.116,0.0816,0.776 (inactive),-0.105,0.0749
O=C1OCC=C[C@H]2OC34C=CCN(Cn5nnc6ccccc65)C(=O)[C@H]3N(CCCO)C(=O)[C@@H]4[C@@H]12 (stereo not given in full),0.466,-0.772,-0.0015,0.0131,-1.04,1.09,1.54,0.67 (inactive),-0.772,-0.0618
COc1cc(CO)cc(I)c1O[C@H]1C=C(C(=O)NCCO)C[C@@H](NCc2ccc(F)cc2)[C@@H]1O,-0.519,0.254,0.0062,1.34,0.366,0.406,-0.0461,-1.14 (inactive),0.245,-0.0645
CCOC(=O)C[C@H]1[C@H](OC(=O)c2ccccc2-c2ccccc2)[C@@H](NC(=O)c2ccc(-c3ccccc3)cc2)c2cc(OCCCO)ccc2N1C(=O)c1ccc2ccccc2n1,-0.405,0.286,-0.127,0.754,0.75,0.789,0.849,0.835 (inactive),0.211,-0.145
[N-]=[N+]=NCc1ccccc1C[C@@]1(C(=O)NCc2ccccc2)N=C(c2ccc(OCCCO)cc2)O[C@@H]1c1ccccc1N=[N+]=[N-],0.298,0.421,0.0075,0.629,1.33,1.07,1.1,-1.81 (inactive),1.27,0.143
